Experiment [1] is described as follows: Nuclear factor erythroid 2-related factor 2/antioxidant responsive element (Nrf2/ARE) small molecule agonists: qHTS cell viability counter screen in human keratinocytes (AID 1919968; active = well fitted curve in the direction sought with a large enough effect in the repeat runs; an effect the other way counts as inactive or inconclusive; note: nearly all actives have a fitted effect of over 55% in size). In a few lines: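 KeratinoSens HaCaT cells, 1,500/well, preincubated 5 h, then exposed to compounds in DMSO for 23 h at 37 C/5% CO2. Viability read as CellTiter-Fluor fluorescence after 1 h, in the same wells as the ARE-luciferase read.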
For orientation: Quantitative high-throughput screening tests each substance at several concentrations.

Experiment [2] in a line: Nuclear factor erythroid 2-related factor 2/antioxidant responsive element (Nrf2/ARE) small molecule agonists: luciferase reporter gene qHTS assay in human keratinocytes (AID 1919969). Note: nearly all actives have a fitted effect of over 35% in size. Note: potency is the fitted concentration of half-maximal effect. A general note: Reporter assays use an easily measured gene product as a stand-in for the process of interest.
The target in experiment [3] is Gonadotropin-releasing hormone receptor (Homo sapiens) (UniProt P30968). Description: Human gonadotropin-releasing hormone receptor (GnRHR) small molecule agonists, calcium flux assay in GnRHR-HEK293 cells (AID 1920063). Note: nearly all actives have a fitted effect of over 35% in size. The gist of the method:
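HEK293 cells stably expressing human GnRHR were dye-loaded for 1 h at 37 C. Compound was added in agonist mode and fluorescence (Ex/Em 480/540) recorded kinetically for 3 min. Fifteen concentrations, triplicates.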

In experiment [4] the target is KiSS-1 receptor (Homo sapiens) (UniProt Q969F8). Description: Human kisspeptin (KISS1R) small molecule agonists, calcium flux assay in KISS1R-HEK293 cells (AID 1920064; active = well fitted curve in the direction sought with a large enough effect in the repeat runs; an effect the other way counts as inactive or inconclusive). In a few lines:
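HEK293 cells stably expressing human KISS1R were loaded with calcium dye for 1 h at 37 C, then given compound; fluorescence (Ex/Em 480/540) was read kinetically for 3 min. Fifteen concentrations, triplicate.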

Experiment [5] can be described thus: G protein-coupled receptor (GPCR) small molecule agonists, calcium flux assay: HEK293 wild type cell line counter screen (AID 1920065). The gist of the method:
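Wild-type HEK293 cells plated 18 h, loaded with calcium dye 1 h at 37 C, then compounds added in agonist mode (ATP as positive control). Kinetic fluorescence Ex/Em 480/540 recorded 3 min at 1 sec intervals; 15 concentrations, triplicate.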

A short description of experiment [6]: p53 small molecule agonists, cell-based qHTS assay with human liver microsomes (AID 1963577). In a few lines: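 Fluorescence of the beta-lactamase reporter in p53RE-bla cells, detected with LiveBLAzer substrate (2 h, room temperature, dark), served as the read-out after 16 h compound exposure at 37 C with human liver microsomes and NADPH, each 0.5 mg/mL final.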

A short description of experiment [7]: p53 small molecule agonists, cell-based qHTS assay with rat liver microsomes (AID 1963578). In a few lines:
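Cells carrying a p53 response element–beta-lactamase reporter were plated and rested 5 h, then dosed with compound in DMSO plus rat liver microsomes and NADPH, each at 0.5 mg/mL final. After 16 h at 37 C, LiveBLAzer substrate was added for 2 h.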

The nature of experiment [8]: p53 small molecule agonists, cell-based qHTS assay with rat liver microsomes: qHTS cell viability counter screen (AID 1963580). Note: nearly all actives have a fitted effect of over 45% in size. Note: potency is the fitted concentration of half-maximal effect. In a few lines: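 p53RE-bla HCT-116 cells (4,000/well) rested 5 h at 37 C, then given Tox21 compounds in DMSO with rat liver microsomes (0.5 mg/mL final) plus NADPH (0.5 mg/mL final) for 16 h at 37 C. Viability read by CellTiter-Glo luminescence after 30 min at room temperature.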

The nature of experiment [9]: p53 small molecule agonists, cell-based qHTS assay: qHTS cell viability counter screen (AID 1963581). Note: nearly all actives have a fitted effect of over 45% in size. In a few lines: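 p53RE-bla HCT-116 cells, compounds added 5 h after plating and incubated 16 h at 37 C. Cytotoxicity measured in the same wells as intracellular ATP by CellTiter-Glo luminescence after 30 min at room temperature.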
Experiment [10] can be described thus: p53 small molecule agonists, cell-based qHTS assay (AID 1963582; active = well fitted activation curve with a large enough effect in the signal ratio in the repeat runs, not every such curve was filed as active; the % refers to the signal ratio). In a few lines:
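p53RE-bla reporter cells, compounds added in DMSO after 5 h plating, incubated 16 h at 37 C. Beta-lactamase read via 2 h room-temperature LiveBLAzer B/G FRET substrate, fluorescence intensity.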

Experiment [11] has as its target 5-hydroxytryptamine receptor 2A (Homo sapiens) (UniProt P28223). In words: 5-hydroxytryptamine receptor 2A (HTR2A) small molecule antagonists, cell-based qHTS assay (AID 1963586). Note: nearly all actives have a fitted effect of over 45% in size. In a few lines: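 Antagonist-mode intracellular calcium assay: DOI (4 nM) added after 5 min compound pre-incubation at room temperature to dye-loaded HTR2A-CHO cells. Fluorescence followed for 3 min, sampled every second.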

For experiment [12] the target is unchanged. In words: 5-hydroxytryptamine receptor 2A (HTR2A) small molecule agonists, cell-based qHTS assay (AID 1963587). Note: nearly all actives have a fitted effect of over 30% in size. The gist of the method: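 HTR2A-CHO cells, plated 18 h at 37 C/5% CO2, dye-loaded 1 h at 37 C; compounds in DMSO added by pin tool (agonist mode). Intracellular calcium flux read as kinetic fluorescence on FDSS over 2 min at 1 s intervals.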

The target in experiment [13] is Muscarinic acetylcholine receptor M1 (Homo sapiens) (UniProt P11229). Description: Cholinergic receptor muscarinic 1 (CHRM1) small molecule antagonists, cell-based qHTS assay (AID 1963588). Note: nearly all actives have a fitted effect of over 40% in size. In a few lines:
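CHRM1-CHO calcium-flux assay, antagonist mode. Cells were seeded 18 h, dye-loaded 1 h at 37 C and given compound for 5 min at RT, then acetylcholine was added at 50nM. FDSS fluorescence was read 3 min; 15 concentrations, three runs.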

Experiment [14] has the same target. Description: Cholinergic receptor muscarinic 1 (CHRM1) small molecule agonists, cell-based qHTS assay (AID 1963589). Note: nearly all actives have a fitted effect of over 35% in size. The gist of the method:
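CHO cells stably expressing human CHRM1 were loaded with calcium dye for 1 h at 37 C, then compound was added in agonist mode. Intracellular calcium fluorescence was followed kinetically at 1 s intervals. Fifteen concentrations were tested in three independent runs.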

Experiment [15] can be described thus: cAMP Responsive Elements (CRE) small molecule agonists, cell-based qHTS assay (AID 1963590). The gist of the method: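 CRE-bla HEK 293T cells, 2,000/well in DMEM with 10% dialyzed FBS and 25 mM HEPES, pre-incubated 18 h at 37 C, then exposed to compound 3 h at 37 C. Beta-lactamase reporter read with LiveBLAzer B/G FRET substrate after 2 h at room temperature.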

Experiment [16] can be described thus: cAMP Responsive Elements (CRE) small molecule antagonists, cell-based qHTS assay (AID 1963591; active = well fitted inhibition curve with a large enough effect in the signal ratio in the repeat runs, not every such curve was filed as active; the % refers to the signal ratio). In a few lines: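 CRE-bla HEK293T cells plated 18 h, then given compound plus NKH477 at 0.25 uM final for 3 h at 37C. Beta-lactamase reporter read with LiveBLAzer B/G FRET substrate after 2 h at room temperature.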
In experiment [17] the target is Beta-2 adrenergic receptor (Homo sapiens) (UniProt P07550). In words: Adrenergic beta2 receptor (ADRB2) small molecule antagonists, cell-based qHTS assay (AID 1963592). Note: series mostly up to about 92 µM; nearly all actives have a fitted effect of over 50% in size. The gist of the method:
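Cells (CHO, stable ADRB2 overexpression) incubated 18-20hr at 37C; compounds added from DMSO; agonist mix (1nM isoproterenol, 100uM IBMX, 25uM Ro-20-1724) added; 0.5hr RT; d2-cAMP and anti-cAMP-cryptate added; 1hr RT; 665/615 nm read.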

Experiment [18] addresses D(2) dopamine receptor (Homo sapiens) (UniProt P14416). Description: Dopamine D2 receptor (DRD2) small molecule agonists, cell-based qHTS assay (AID 1963594). Note: nearly all actives have a fitted effect of over 35% in size. In a few lines: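 HEK293 cells stably expressing DRD2 were cultured 24 h at 37 C, then given Ro20-1724 (0.1 mM final) and compounds for 10 min at room temperature. NKH477 (200nM) was then added for 30 min. cAMP was read by HTRF.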

The target is the same in experiment [19]. Description: Dopamine D2 receptor (DRD2) small molecule antagonists, cell-based qHTS assay (AID 1963595; active = well fitted inhibition curve with a large enough effect in the signal ratio in the repeat runs, with a control signal flat; the % refers to the signal ratio). In a few lines:
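In this cell-based antagonist screen, compounds act for 10 min at room temperature before a 30 min challenge with 12 nM quinpirole and 200 nM NKH477. cAMP is quantified by HTRF competition in DRD2-HEK293 cells containing 0.1 mM Ro20-1724.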

The structures appear in SMILES notation. Values without a mark were called inactive. Results filed as inconclusive are left out. Active and inactive are the calls of the source. Unless noted, calls come from the whole dose curve.
% is set by controls: 0 for no effect and ±100 for the full control effect.

Chain of Gonadotropin-releasing hormone receptor (Homo sapiens) (P30968 whole entry, looked up): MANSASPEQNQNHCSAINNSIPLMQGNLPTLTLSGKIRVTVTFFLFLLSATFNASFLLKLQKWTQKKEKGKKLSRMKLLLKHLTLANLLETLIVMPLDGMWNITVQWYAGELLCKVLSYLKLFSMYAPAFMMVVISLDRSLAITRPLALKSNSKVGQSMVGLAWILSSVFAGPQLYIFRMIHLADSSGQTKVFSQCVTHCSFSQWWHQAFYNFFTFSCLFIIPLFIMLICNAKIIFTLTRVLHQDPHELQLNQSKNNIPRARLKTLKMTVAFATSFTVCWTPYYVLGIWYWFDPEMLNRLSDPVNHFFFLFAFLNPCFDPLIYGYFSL
Chain of Beta-2 adrenergic receptor (Homo sapiens) (P07550 whole entry, looked up): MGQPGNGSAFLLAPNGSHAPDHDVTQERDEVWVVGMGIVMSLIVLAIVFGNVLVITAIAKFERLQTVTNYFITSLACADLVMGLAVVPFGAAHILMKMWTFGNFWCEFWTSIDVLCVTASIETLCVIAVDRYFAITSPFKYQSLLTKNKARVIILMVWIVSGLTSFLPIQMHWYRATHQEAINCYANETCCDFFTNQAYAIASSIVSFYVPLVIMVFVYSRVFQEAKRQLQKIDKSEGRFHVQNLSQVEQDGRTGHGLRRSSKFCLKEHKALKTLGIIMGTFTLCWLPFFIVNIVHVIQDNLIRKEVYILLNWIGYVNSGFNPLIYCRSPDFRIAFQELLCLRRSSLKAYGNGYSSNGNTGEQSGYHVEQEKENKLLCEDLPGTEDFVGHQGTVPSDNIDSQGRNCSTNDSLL
Chain of 5-hydroxytryptamine receptor 2A (Homo sapiens) (P28223 whole entry, looked up): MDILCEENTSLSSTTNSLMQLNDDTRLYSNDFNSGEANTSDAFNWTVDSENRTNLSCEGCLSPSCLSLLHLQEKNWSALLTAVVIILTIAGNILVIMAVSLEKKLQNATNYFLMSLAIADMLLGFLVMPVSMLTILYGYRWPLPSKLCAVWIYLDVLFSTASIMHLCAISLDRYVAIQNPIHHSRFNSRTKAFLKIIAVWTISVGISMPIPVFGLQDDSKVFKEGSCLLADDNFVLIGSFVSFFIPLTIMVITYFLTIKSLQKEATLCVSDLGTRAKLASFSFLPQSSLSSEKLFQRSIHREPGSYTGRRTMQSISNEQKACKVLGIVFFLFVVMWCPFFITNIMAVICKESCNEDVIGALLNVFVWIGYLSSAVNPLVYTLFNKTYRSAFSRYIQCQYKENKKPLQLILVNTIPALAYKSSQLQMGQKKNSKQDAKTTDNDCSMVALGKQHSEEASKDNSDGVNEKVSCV
Chain of KiSS-1 receptor (Homo sapiens) (Q969F8 whole entry, looked up): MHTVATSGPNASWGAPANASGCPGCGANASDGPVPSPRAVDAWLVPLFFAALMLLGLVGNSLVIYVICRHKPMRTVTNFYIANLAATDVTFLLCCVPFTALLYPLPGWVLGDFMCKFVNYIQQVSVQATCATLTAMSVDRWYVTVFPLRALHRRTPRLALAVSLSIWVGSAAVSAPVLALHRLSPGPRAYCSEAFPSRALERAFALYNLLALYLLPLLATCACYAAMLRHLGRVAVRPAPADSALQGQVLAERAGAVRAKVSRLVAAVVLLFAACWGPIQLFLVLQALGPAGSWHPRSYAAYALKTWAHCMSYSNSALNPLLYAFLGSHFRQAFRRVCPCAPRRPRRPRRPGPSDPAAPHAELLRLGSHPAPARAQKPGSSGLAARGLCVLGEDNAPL
Chain of D(2) dopamine receptor (Homo sapiens) (P14416 whole entry, looked up): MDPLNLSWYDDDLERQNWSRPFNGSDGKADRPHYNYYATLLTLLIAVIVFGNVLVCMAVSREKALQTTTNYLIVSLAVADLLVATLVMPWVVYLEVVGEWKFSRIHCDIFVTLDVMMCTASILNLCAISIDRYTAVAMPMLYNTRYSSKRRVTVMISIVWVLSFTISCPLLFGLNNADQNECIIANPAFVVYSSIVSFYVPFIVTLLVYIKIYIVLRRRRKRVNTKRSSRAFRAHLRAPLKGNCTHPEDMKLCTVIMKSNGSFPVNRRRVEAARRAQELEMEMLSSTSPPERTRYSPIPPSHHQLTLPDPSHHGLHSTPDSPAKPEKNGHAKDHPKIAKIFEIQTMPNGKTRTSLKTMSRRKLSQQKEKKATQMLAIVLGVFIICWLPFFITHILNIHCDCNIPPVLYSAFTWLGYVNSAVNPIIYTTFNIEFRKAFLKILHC
Chain of Muscarinic acetylcholine receptor M1 (Homo sapiens) (P11229 whole entry, looked up): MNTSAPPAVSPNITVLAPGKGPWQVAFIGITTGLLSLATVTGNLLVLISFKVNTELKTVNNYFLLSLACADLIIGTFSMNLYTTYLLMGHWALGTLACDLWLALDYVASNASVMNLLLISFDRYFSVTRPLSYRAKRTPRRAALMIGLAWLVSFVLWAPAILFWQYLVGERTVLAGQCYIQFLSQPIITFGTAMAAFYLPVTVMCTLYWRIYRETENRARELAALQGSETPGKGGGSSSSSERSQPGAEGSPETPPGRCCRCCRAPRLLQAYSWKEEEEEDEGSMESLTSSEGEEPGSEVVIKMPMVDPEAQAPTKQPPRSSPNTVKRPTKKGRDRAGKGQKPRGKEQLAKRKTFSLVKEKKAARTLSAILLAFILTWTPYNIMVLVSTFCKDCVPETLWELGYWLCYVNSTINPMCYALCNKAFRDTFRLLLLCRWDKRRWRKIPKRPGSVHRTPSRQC

In the case of `N[C@@H](CSCCCO)C(=O)O`, the results for the activity change, negative = cytotoxicity in [1], in experiment [8] and in [9] were 5.92% [at 19 µM], -10.3% [at 13.5 µM] and -10.7% [at 13.5 µM], respectively. Further, the activity, positive = activation in [2] is -5.15% [at 19 µM]. Further, in experiment [3], the activity change is -0.573% [at 11.8 µM, hits give high values]. Further, the activation in experiment [4] was 2.59% [at 15.8 µM]; in [5], 0.0618% [at 11.8 µM]; in [6] it was 1.76% [at 13.5 µM]; in [7] it was 4.94% [at 13.6 µM]; in [10], 9.64% [at 13.5 µM]; in [12] it was 0.941% [at 15.9 µM]. Also, the activation was -0.169% [at 15.8 µM] in [14], 0.961% [at 19 µM] in experiment [15] and 5.68% [at 19 µM] in [18]. Besides, the activity, negative = inhibition is 4.22% [at 12.7 µM] in experiment [11] and -6.77% [at 12.6 µM] in [13]. Further, the activity change, negative = inhibition was 4.42% [at 18.9 µM] in experiment [16], -0.974% [at 19 µM] in [17] and 8.57% [at 18.9 µM] in [19].

In the case of `CCCCOCC`, the Potency entry in experiment [1], in experiment [2], in experiment [3], in experiment [6], in [7] and in experiment [9] was “inactive” each time. Moreover, the Potency entry in [10], in [12], in experiment [13], in [14], in [15] and in experiment [16] was “inactive” throughout. For the same compound, the Potency result in experiment [17], in experiment [18] and in experiment [19] was “inactive” in each case. Further, the outcome in [4] and in experiment [5] was inactive. The Potency in [8] is 1.62 µM (active).

Consider `CCC=O`, for which the Potency result in [1], in [2], in [3], in experiment [6], in experiment [7] and in [8] was “inactive” each time. Besides, the Potency entry in [9], in experiment [10], in experiment [12], in experiment [13], in [14] and in [15] was “inactive” each time. Besides, the Potency result in experiment [16], in experiment [17], in experiment [18] and in [19] was “inactive” each time. Besides, the result in experiment [4] and in [5] was inactive.

On to `OCCNCc1ccccc1`, for which the Potency entry in [1], in experiment [3], in experiment [6], in [7], in experiment [8] and in experiment [9] was “inactive” each time. For the same compound, the Potency entry in [10], in [12], in experiment [13], in experiment [14], in experiment [15] and in [16] was “inactive” each time. For the same compound, the Potency result in [17], in [18] and in experiment [19] was “inactive” throughout. Also, in experiment [2], the Potency is 68.6 µM (active). Besides, the outcome in experiment [4] and in experiment [5] was inactive.

In the case of `CC(=O)OC(C)(C)C`, the Potency entry in experiment [1], in experiment [2], in [3], in [6], in experiment [7] and in experiment [8] was “inactive” each time. Moreover, the Potency entry in [9], in [10], in experiment [11], in experiment [12], in [14] and in [15] was “inactive” in each case. The Potency entry in [16], in experiment [18] and in experiment [19] was “inactive” in each case. The outcome in experiment [4] and in experiment [5] was inactive.

Take `O=C(O)c1ccc2c(c1)nc(C(=O)NC1CCN(C3CC3)CC1)n2Cc1cc(-c2ccc(Cl)s2)on1`: the activity change, negative = cytotoxicity in experiment [1] is 2.24% [at 19 µM]; in [8] it was 1.71% [at 13.5 µM]; in experiment [9], 10.9% [at 13.5 µM]. Also, the activity, positive = activation in [2] was 2.61% [at 19 µM]. The activity change in experiment [3] was -0.0073% [at 11.8 µM, hits give high values]. Moreover, the activation in experiment [4] is -0.617% [at 15.8 µM]; in [5], 0.0965% [at 11.8 µM]; in [6], -1.92% [at 13.5 µM]; in [7], -2.62% [at 13.6 µM]; in experiment [10], -1.36% [at 13.5 µM]; in [14] it was -0.218% [at 15.8 µM]. Moreover, in experiment [18], the activation is 23% [at 19 µM]. Also, the activity, negative = inhibition was -29.3% [at 12.7 µM] in experiment [11] and -5% [at 12.6 µM] in experiment [13]. Further, the activity change, negative = inhibition was -20.8% [at 19 µM] in experiment [17] and -5.22% [at 18.9 µM] in experiment [19].

On to `C[n+]1ccccc1/C=N/O`, for which the Potency entry in experiment [1], in experiment [2], in [3], in experiment [6], in [7] and in [8] was “inactive” each time. In addition, the Potency entry in experiment [9], in experiment [10], in experiment [15], in [16], in experiment [17] and in [18] was “inactive” each time. Further, the Potency entry in [19] is “inactive”. Besides, the outcome in [4] and in experiment [5] was inactive.

Values taken from PubChem BioAssay (Tox21).
